This is part of a sample that, as a whole, favours compounds with a hit. Of some 83,000 tested, about 20% had one in any assay.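 Method: cells in 96-well plates; compound added at one concentration; 48 h incubation; percent growth measured; values under 10 scored active.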 Values without a mark were called inactive. Active and inactive are the calls of the source.

The test system of this assay is MCF7 breast. The assay can be described thus: NCI-60 one-dose screen, 48 h (100 = growth as untreated, 0 = no growth, -100 = all killed). The settings on record: 10 µM unless noted.
Turning to `COc1cccc([C@H]2c3[nH]c4ccccc4c3C[C@H]3C(=O)N(CCCCCCC(=O)NO)CC(=O)N23)c1`, the growth was 53.7%. To `Clc1ccc(CNc2c3ccccc3nc3ccccc23)cc1` belongs 16%; to `COC(=O)c1c2c(c(C)[n+]([O-])c1C)C(=O)C=C(NCc1ccc(Br)cc1)C2=O`, -56.9% (active). For `COc1ccc(C/C(C)=C(/c2ccc(OCCN3CCCCC3)cc2)c2ccc(OC(=O)NCc3ccccc3)cc2)cc1`, the growth was -84.6% (active). `O=C1c2cccc(NCCN=Cc3cc(O)ccc3O)c2C(=O)c2c(NCCN=Cc3cc(O)ccc3O)cccc21`: the growth is -59.6% (active). Take `CS(=O)(=O)c1cccc(-c2c(-c3cccc(OS(N)(=O)=O)c3)nc3sccn23)c1`: the growth is 92%. On to `CCCCC[C@@H]1Cc2cc(O)c(C(=O)O)c3c2[C@H](C[C@]2(OC[C@@H](CC(=O)[C@@](C)(CC)C(=O)OC)[C@@H]2C)O3)O1`, for which the growth is 99.3%. To `Cc1ccc(Cl)cc1Nc1nc(C(F)(F)F)ccc1C(=O)N/N=C/c1cccnc1` belongs 11.7%; to `CCCC(O)Cn1ncc(C(=O)OCC)c1NC(=O)NCc1ccccc1F` (configuration not stated), 88%.

Turning to `COc1ccc(-c2nc(/C=C3\SC(=NCc4ccccc4)NC3=O)c3ccccn23)cc1`, the growth is -62.2% (active).

As for `COc1cccc(NC(=O)Cn2cc(CN3CCN(c4ccnc5cc(Cl)ccc45)CC3)nn2)c1`, the growth was 86.7%. For `CO[C@H]1/C=C(/C)CCC[C@H](C)[C@H](O)[C@@H](C)C(=O)C(C)(C)[C@@H](O)CC(=O)O[C@@H]1/C(C)=C/c1csc(C)n1` the value was 20.4%.

These data come from PubChem BioAssay (NCI).
